The values that follow come from PubChem BioAssay (Tox21).

Several values for one entry are separate records, joined by “and”; a condition that tells them apart may be missing. Equal values may be shown once. Records with an inconclusive call do not appear. A structure can be active in one record and inactive in another. Activity calls are given as the source filed them. The call rests on the fitted dose curve; in most records, active means well fitted curve in the direction sought with a large enough effect in the repeat runs; inconclusive means weak or mixed curves; inactive means no such curve, though single readings can be large; an effect the other way counts as inactive or inconclusive.
On the % scale 0 is the no-effect control and ±100 the full control effect; potency means the concentration at half of the fitted maximal effect.

Sequence of Nuclear receptor subfamily 1 group I member 2 (Homo sapiens) (O75469 whole entry, looked up): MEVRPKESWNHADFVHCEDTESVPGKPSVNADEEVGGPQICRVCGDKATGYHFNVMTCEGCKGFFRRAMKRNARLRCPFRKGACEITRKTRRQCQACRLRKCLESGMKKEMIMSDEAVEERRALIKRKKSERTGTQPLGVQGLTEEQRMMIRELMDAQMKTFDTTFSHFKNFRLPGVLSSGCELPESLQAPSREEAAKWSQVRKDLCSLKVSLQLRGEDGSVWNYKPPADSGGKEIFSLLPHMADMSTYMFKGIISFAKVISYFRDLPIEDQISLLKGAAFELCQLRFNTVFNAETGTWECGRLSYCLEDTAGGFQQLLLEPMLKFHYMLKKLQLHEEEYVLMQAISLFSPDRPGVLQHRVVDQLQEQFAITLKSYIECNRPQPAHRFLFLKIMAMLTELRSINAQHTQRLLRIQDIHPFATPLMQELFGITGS
Sequence of Nuclear receptor subfamily 1 group I member 2 (Rattus norvegicus) (Q9R1A7 whole entry, looked up): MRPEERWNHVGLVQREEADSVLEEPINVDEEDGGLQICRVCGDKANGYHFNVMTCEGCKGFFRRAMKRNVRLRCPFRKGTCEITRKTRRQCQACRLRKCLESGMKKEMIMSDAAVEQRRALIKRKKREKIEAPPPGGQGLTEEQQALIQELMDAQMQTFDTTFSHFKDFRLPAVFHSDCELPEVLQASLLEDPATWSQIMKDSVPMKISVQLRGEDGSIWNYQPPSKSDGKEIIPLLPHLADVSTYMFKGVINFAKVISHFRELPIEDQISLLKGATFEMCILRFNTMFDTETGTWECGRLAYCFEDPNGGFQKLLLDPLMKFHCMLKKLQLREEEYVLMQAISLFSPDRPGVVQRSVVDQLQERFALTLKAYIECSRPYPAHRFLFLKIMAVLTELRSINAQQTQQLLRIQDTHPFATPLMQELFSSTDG

Tested on in the first assay: not listed separately
Put plainly: Caspase-3/7 induction in HepG2 cells by small molecules, qHTS cell viability counter screen (AID 1346981). Further: nearly all actives have a fitted effect of over 30% in size. The settings on record: CellTiter-Fluor fluorescence, 17 h; series mostly up to 92.4 µM; activity change, negative = cytotoxicity: at the top concentration. Summed up:
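Counter screen for cytotoxicity: HepG2 exposed 16 hr to compounds, then CellTiter-Fluor viability signal (fluorescence, 1 hr reagent incubation).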
For `N[C@@H](CSSC[C@H](N)C(=O)O)C(=O)O`, the activity change, negative = cytotoxicity was 6.72% [at 0.349 µM] (inactive). On the same count and under the same terms, the figure for `Clc1cc(Cl)c(-c2c(Cl)c(Cl)cc(Cl)c2Cl)cc1Cl` is 4.73% [at 42.5 µM] (inactive). With `CCCCCCCCCCCCOC(=O)c1cc(O)c(O)c(O)c1`, the Potency is 60.9 µM (active). For the compound `C[C@H]1O[C@@H](O[C@H]2[C@@H](O)C[C@H](O[C@H]3[C@@H](O)C[C@H](O[C@H]4CC[C@@]5(C)[C@H](CC[C@@H]6[C@@H]5C[C@@H](O)[C@]5(C)[C@@H](C7=CC(=O)OC7)CC[C@]65O)C4)O[C@@H]3C)O[C@@H]2C)C[C@H](O)[C@@H]1O`, the Potency result was “inactive”.

In the case of `CCCC(C)CCC(C)=O` (stereo unspecified), the “activity change, negative = cytotoxicity” value is 0.637% (inactive). As for `COc1cc(C(=O)NS(=O)(=O)c2ccccc2C)ccc1Cc1cn(C)c2ccc(NC(=O)OC3CCCC3)cc12`, the “activity change, negative = cytotoxicity” value was -1.16% [at 42.5 µM] (inactive). Turning to `CCCCCCCCCCCCCC[n+]1ccccc1`, the Potency is 27.3 µM (active). Consider `CCCCCCC(C)OC(=O)COc1nc(F)c(Cl)c(N)c1Cl` (stereo unspecified), for which the “activity change, negative = cytotoxicity” value is -0.311% (inactive).

As for `c1cc(OCC2CO2)cc(OCC2CO2)c1` (stereo unspecified), the Potency is 60.6 µM (active). For `COc1ccccc1C=O`, the “activity change, negative = cytotoxicity” value is -0.203% (inactive). For `Brc1ccccc1-c1ccccc1`, the “activity change, negative = cytotoxicity” value was 5.12% (inactive).

On to `COC(=O)NCCC[Si](OC)(OC)OC`, for which the “activity change, negative = cytotoxicity” value was -0.566% (inactive).

On to `O=C1OC(=O)c2cccc3cccc1c23`, for which the “activity change, negative = cytotoxicity” value is -0.859% (inactive). Take `CCN(CC)CCNc1ccc(CO)c2sc3ccccc3c(=O)c12`: the Potency is 13.3 µM (active). For `CC(=O)OC(OC(C)=O)c1ccc([N+](=O)[O-])o1`, the Potency was 62.2 µM (active).

In the case of `Cc1cc(Nc2ccc(O)cc2)ccc1N`, the Potency is 48.3 µM (active). Take `C(=C/c1ccccc1)/c1ccccc1`: the “activity change, negative = cytotoxicity” value was -0.14% (inactive). Regarding `Cc1nc(Nc2ncc(C(=O)Nc3c(C)cccc3Cl)s2)cc(N2CCN(CCO)CC2)n1`, the Potency was 18.8 µM (active). On to `c1cc[nH]c1`, for which the “activity change, negative = cytotoxicity” value is 5.46% (inactive).

Take `CCCCOc1ccc(C(=O)CCN2CCCCC2)cc1`: the “activity change, negative = cytotoxicity” value was -0.0091% [at 42.5 µM] (inactive).

Consider `NCCCCCCNCCCCCCN`, for which the “activity change, negative = cytotoxicity” value was -1.85% (inactive). `CCN=C1C=CC(=C(c2ccc(N(CC)CC)cc2)c2ccc(N(CC)CC)cc2)c2ccccc21`: the Potency was 8.58 µM (active). Turning to `CCCCOC(=O)C(C)CC` (stereo unspecified), the “activity change, negative = cytotoxicity” value was 1.12% (inactive). Same read-out and setting: as for `O=C[C@H](O)[C@H](O)[C@H](O)CO`, the figure is 0.238% (inactive); as for `O=S(O)O`, -4.78% [at 19 µM] (inactive).

As to `CN(C)c1ccc(N=Nc2ccccc2C(=O)O)cc1`, the Potency is 54.5 µM (active). For `COc1cccc(O)c1`, the “activity change, negative = cytotoxicity” value is -7.32% (inactive).

Consider `COc1cccc(CCc2ccccc2OCC(CN(C)C)OC(=O)CCC(=O)O)c1` (stereo unspecified), for which the “activity change, negative = cytotoxicity” value was -6.98% [at 42.5 µM] (inactive). Turning to `CC1=C(/C=C/C(C)=C/C=C/C(C)=C/C(=O)Nc2ccc(O)cc2)C(C)(C)CCC1`, the Potency was 55.9 µM (active) and 26.6 µM (active). In the case of `CCCCCCCOC(=O)c1ccc(O)cc1`, the “activity change, negative = cytotoxicity” value is -10.5% (inactive). For the compound `CC1CCCCC1`, the “activity change, negative = cytotoxicity” value is 6.38% (inactive).

A further assay concerns the target Nuclear receptor subfamily 1 group I member 2 (Homo sapiens) (UniProt O75469). The experiment in a line: Human pregnane X receptor (PXR) small molecule agonists, qHTS assay (AID 1346982). Further: nearly all actives have a fitted effect of over 35% in size. To be noted: PXR-Luc HepG2, CYP3A4 luciferase reporter, 24 h; series mostly up to 92.4 µM; activation: at the top concentration. Summed up: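 Luminescence (ONE-Glo, 30 min RT) after 24 hr compound exposure of PXR-Luc HepG2 cells; cells rested 5 hr post-plating in 5% charcoal-stripped FBS medium.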
On to `N[C@@H](CSSC[C@H](N)C(=O)O)C(=O)O`, for which the activation is -0.742% [at 0.349 µM] (inactive).

For the compound `Clc1cc(Cl)c(-c2c(Cl)c(Cl)cc(Cl)c2Cl)cc1Cl`, the “activation” value was 6.63% [at 42.5 µM] (inactive). For the compound `CCCC(C)CCC(C)=O` (stereo unspecified), the “activation” value was -3.15% (inactive). Regarding `C=C1C(C)(C)[C@@]2(Cl)C(Cl)[C@]1(Cl)C(Cl)(Cl)C2(Cl)Cl` (stereo partly specified), the Potency was 10.7 µM (active).

With `CCCCCCC(C)OC(=O)COc1nc(F)c(Cl)c(N)c1Cl` (stereo unspecified), the “activation” value is 4.88% (inactive). Regarding `c1cc(OCC2CO2)cc(OCC2CO2)c1` (stereo unspecified), the Potency was 21.5 µM (active). With `COc1ccccc1C=O`, the “activation” value is 3.88% (inactive). As to `CNC(=O)c1cc(Oc2ccc(NC(=O)Nc3ccc(Cl)c(C(F)(F)F)c3)cc2)ccn1`, the “activation” value is -2.83% [at 42.5 µM] (inactive). In the case of `O=C1OC(=O)c2cccc3cccc1c23`, the Potency was 19.5 µM (active). Still for that read-out and setting: the figure for `CC(=O)OC(OC(C)=O)c1ccc([N+](=O)[O-])o1` is 24.8 µM (active); for `Cc1cc(Nc2ccc(O)cc2)ccc1N` it is 9.64 µM (active). Turning to `C(=C/c1ccccc1)/c1ccccc1`, the “activation” value was 6.09% (inactive). For the compound `Cc1nc(Nc2ncc(C(=O)Nc3c(C)cccc3Cl)s2)cc(N2CCN(CCO)CC2)n1`, the Potency is 1.06 µM (active).

With `c1cc[nH]c1`, the “activation” value was 6.21% (inactive). The same measure, in the same setting: as for `NCCCCCCNCCCCCCN`, the figure is 0.0154% (inactive). In the case of `CCN=C1C=CC(=C(c2ccc(N(CC)CC)cc2)c2ccc(N(CC)CC)cc2)c2ccccc21`, the Potency is 0.0242 µM (active). In the case of `CCCCOC(=O)C(C)CC` (stereo unspecified), the “activation” value is 5.06% (inactive). Still for that read-out and setting: as for `O=C[C@H](O)[C@H](O)[C@H](O)CO`, the figure is 5.95% (inactive).

As to `O=S(O)O`, the activation is 8.59% [at 19 µM] (inactive). Consider `CN(C)c1ccc(N=Nc2ccccc2C(=O)O)cc1`, for which the Potency is 21.7 µM (active). Same read-out and setting: the figure for `CCCCCCOc1ccc(O)cc1` is 48.6 µM (active). As for `COc1cccc(O)c1`, the “activation” value is 1.48% (inactive). The same measure, in the same setting: as for `COc1cccc(CCc2ccccc2OCC(CN(C)C)OC(=O)CCC(=O)O)c1` (stereo unspecified), the figure is -12% [at 42.5 µM] (inactive).

As to `CC1=C(/C=C/C(C)=C/C=C/C(C)=C/C(=O)Nc2ccc(O)cc2)C(C)(C)CCC1`, the Potency was 19.8 µM (active) and inactive.

As to `CCCCCCCOC(=O)c1ccc(O)cc1`, the Potency was 61.1 µM (active). For the compound `CC1CCCCC1`, the “activation” value was 0.86% (inactive).

The next assay has as its target Nuclear receptor subfamily 1 group I member 2 (Rattus norvegicus) (UniProt Q9R1A7). Put plainly: Rat pregnane X receptor (rPXR) activation by small molecules, qHTS assay (AID 1346983). Further: nearly all actives have a fitted effect of over 20% in size. The settings on record: rPXR luciferase reporter cells, One-Glo luminescence, 24 h; max activation: stronger effect = higher value. An outline of the steps: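 Luminescent readout (One-Glo luciferase, 30 min room temperature) followed 24 hr compound treatment at 37 C of rPXR cells plated 2,000 per well and preincubated 5hr; qHTS format with compounds delivered in DMSO.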
Take `N[C@@H](CSSC[C@H](N)C(=O)O)C(=O)O`: the max activation is -1.39% (inactive). In the case of `C[C@H]1O[C@@H](O[C@H]2[C@@H](O)C[C@H](O[C@H]3[C@@H](O)C[C@H](O[C@H]4CC[C@@]5(C)[C@H](CC[C@@H]6[C@@H]5C[C@@H](O)[C@]5(C)[C@@H](C7=CC(=O)OC7)CC[C@]65O)C4)O[C@@H]3C)O[C@@H]2C)C[C@H](O)[C@@H]1O`, the max activation was -1.12% (inactive).

With `COc1cc(C(=O)NS(=O)(=O)c2ccccc2C)ccc1Cc1cn(C)c2ccc(NC(=O)OC3CCCC3)cc12`, the max activation was -0.0293% (inactive). In the case of `CNC(=O)c1cc(Oc2ccc(NC(=O)Nc3ccc(Cl)c(C(F)(F)F)c3)cc2)ccn1`, the max activation was -24.5% (inactive). The same measure, in the same setting: as for `COc1ccccc1OCCNCC(O)COc1cccc2[nH]c3ccccc3c12` (stereo unspecified), the figure is 7.65% (inactive); as for `CCCCOc1ccc(C(=O)CCN2CCCCC2)cc1`, -1.67% (inactive); as for `COc1cccc(CCc2ccccc2OCC(CN(C)C)OC(=O)CCC(=O)O)c1` (stereo unspecified), -1.75% (inactive). For the compound `CC1=C(/C=C/C(C)=C/C=C/C(C)=C/C(=O)Nc2ccc(O)cc2)C(C)(C)CCC1`, the max activation is -17.3% (inactive).

As to `O=C1Nc2ccc(Cl)cc2[C@@](C#CC2CC2)(C(F)(F)F)O1`, the Potency is 28.2 µM (active).
